Consider 85 compounds from PubChem BioAssay AID463173 (ICCB-Longwood Screening Facility, Harvard Medical School, 2010).

The campaign covered roughly 52,000 compounds. About 1,700 (3.3%) were called active. Cut-off read from the data, not from the text of the source: active = survival mostly below about 52% (no sharp cut-off); inactive = mostly above about 56%. The entries come from a sample that favours actives as a whole.

For the experiment, the system named is Wild type. Kind of experiment: growth inhibition of S. aureus wild type versus tarO mutant, primary screen, teichoic acid synthesis inhibitors, RN4220, OD600 (AID 463173). The settings on record: S. aureus RN4220 wild type/DeltatarO growth, OD600, 18 h, active compounds read low, screened at 18.75 µg/mL (by protocol).
For the compound `COc1ccc(N2CCN(c3ncccc3-c3nc(-c4ccccc4C)no3)CC2)cc1`, the survival is 87% (inactive).

`COc1nc(-c2ccccc2)ccc1-c1noc(-c2ccccc2Br)n1`: the survival is -2% (active).

Take `CCOc1ccc(NC(=O)c2ccc(-c3nc(COc4ccccc4)c(C)o3)cc2)cc1`: the survival is 89% (inactive).

`NC(=O)CSc1ncc2c(n1)-c1ccccc1N(Cc1cccc(F)c1)S2(=O)=O`: the survival was 73% (inactive).

Take `Clc1cccc(CSc2nc(NCCc3ccccc3)c3ccccc3n2)c1`: the survival was 66% (inactive).

As to `CC(C)CCOc1ccc(C(=O)Nc2sc3c(c2C#N)CCCCC3)cc1`, the survival is 135% (inactive).

Turning to `Cc1ccc(C)c(NC(=O)NCc2ccc3c(c2)CCN3C(=O)c2ccccc2)c1`, the survival is 66% (inactive).

In the case of `COc1ccc(CNC(=O)C2CCN(C(=O)N3CCOc4ccc(C)cc43)CC2)cc1`, the survival is 80% (inactive).

Regarding `Cc1cccc(OC(=O)c2cc(-c3ccc4c(c3)OCCO4)on2)c1`, the survival was -7% (active).

As for `O=C(Oc1cccc2cccnc12)c1ccccc1`, the survival was 1% (active).

On to `O=C(Nc1sc2c(c1C(=O)N1CCCCC1)CCCC2)c1ccccc1Cl`, for which the survival is 75% (inactive).

Turning to `COc1ccc(Cl)cc1-n1nnc(-c2nc(-c3ccc4c(c3)OCO4)no2)c1C`, the survival was 71% (inactive).

As for `COc1cc(OC)c(NC(=O)c2cnn(-c3cccc(Cl)c3C)c2C2CCN(C(=O)OC(C)(C)C)CC2)cc1Cl`, the survival is 53% (inactive).

In the case of `CCOc1ccc(CC(=O)NCCc2csc(-c3ccc(C(F)(F)F)cc3)n2)cc1`, the survival was 90% (inactive).

As to `Cc1cnc2c(c1SCC(=O)N(C)c1ccccc1)c(=O)n(C)c(=O)n2C`, the survival was 100% (inactive).

`O=C(C1CCN(c2ncnc3c2nc2n3CCCCC2)CC1)N1CCN(c2ccc(F)cc2)CC1`: the survival is -3% (active).

Consider `O=c1n(Cc2cccc(F)c2)c2ccccc2c2nc(-c3ccccc3)nn12`, for which the survival is 34% (inactive).

For `Cc1ccc(NCc2nc3ccccc3n2CCOc2ccccc2)cc1`, the survival was -20% (active).

For `COc1ccc(CCNS(=O)(=O)c2ccc(F)c(C(=O)Nc3ccc(Cl)cc3)c2)cc1OC`, the survival is 126% (inactive).

As to `COc1cccc(NC(=O)NCc2ccc3c(c2)CCN3C(=O)c2ccccc2)c1`, the survival is 64% (inactive).

On to `Cc1cc(C)nc(N2CCC(C(=O)Nc3nnc(C(C)C)s3)CC2)n1`, for which the survival was 107% (inactive).

For the compound `COc1ccc(CNc2nc3c(-c4ccccc4)nnn3c3ccccc23)cc1`, the survival was 90% (inactive).

In the case of `Cc1ccc(Sc2c(C)nn(-c3ccccc3)c2OC(=O)CC(C)C)cc1`, the survival was 45% (inactive).

On to `O=C(c1ccco1)n1nc(-c2ccccc2)nc1NCc1ccc(F)cc1`, for which the survival is 73% (inactive).

`CN(C)C(=O)c1c(NC(=O)c2ccccc2F)sc2c1CCCC2`: the survival is 82% (inactive).

On to `CCOc1ccc(C(=O)CSc2nnc3cc(C)c4ccccc4n23)cc1`, for which the survival was 85% (inactive).

Take `Cc1ccc(C(=O)c2oc3ccccc3c2NC(=O)Cc2ccccc2)cc1`: the survival is 53% (inactive).

As for `C=Cc1ccc(Cn2c(=O)cc(C)c3c(C)nn(C)c32)cc1`, the survival is 0% (active).

In the case of `Cc1ccc(C(C)C)c(OCC(=O)Nc2ccc3c(c2)nc(CCNC(=O)c2ccco2)n3C)c1`, the survival is 88% (inactive).

For the compound `Cc1ccnc(NC(c2cc(C)ccc2O)c2ccc3cccnc3c2O)c1` (stereo not given), the survival is 3% (active).

Take `CCCCOc1cccc(C2c3c(oc4ccccc4c3=O)C(=O)N2c2ccccn2)c1` (stereo not given): the survival was 68% (inactive).

`CC(C(=O)N1CCCCC1)N1CCC(N2CCCCC2)CC1` (stereo not given): the survival was 93% (inactive).

In the case of `COC(=O)c1c(C)oc2ccc(N(C(=O)c3ccncc3)S(=O)(=O)c3cc(C)c(C)cc3C)cc12`, the survival was 77% (inactive).

Turning to `O=C(NCCc1ccccc1)C1CCN(c2ncnc3c2nc2n3CCCCC2)CC1`, the survival was -4% (active).

Turning to `CCn1nc(CC(=O)Nc2nnc(CC(=O)N3CCCC3)s2)c2ccccc2c1=O`, the survival was 95% (inactive).

In the case of `CC1CN(C(=O)C(C)Sc2nc(-c3ccccc3)cc(C(F)(F)F)n2)CC(C)O1` (stereo not given), the survival is 101% (inactive).

With `Cc1ccc(NC(=O)c2cc(S(=O)(=O)NC3CCCCCC3)ccc2F)cc1F`, the survival is 79% (inactive).

In the case of `Cc1ccc(CNS(=O)(=O)c2ccc(C(=O)N(C)C)s2)cc1`, the survival is -6% (active).

Consider `CC(C)(C)c1ccc(C(=O)NCC(c2ccco2)S(=O)(=O)c2ccc(F)cc2)cc1` (stereo not given), for which the survival was 131% (inactive).

As for `CCOc1ccc(Nc2c(S(=O)(=O)c3ccccc3)cnc3ccc(F)cc23)cc1`, the survival is 61% (inactive).

In the case of `Cc1ccc(-n2ncc(C(=O)N3CCN(c4cccc(C)c4C)CC3)c2C2CCNCC2)c(C)c1`, the survival is 84% (inactive).

With `Cc1ccc(-c2nc(NC(=O)CSc3ccc4ccccc4n3)ns2)cc1`, the survival is 83% (inactive).

Regarding `CCC1CCCCN1CC(=O)N1CCCc2c1c(=O)oc1ccc(OCc3ccccc3)cc21` (stereo not given), the survival was 3% (active).

For the compound `COc1ccc(NC(=O)C(Cc2ccccc2)n2cccc2)c(OC)c1` (stereo not given), the survival is 78% (inactive).

On to `COC(=O)c1cc2occc2n1Cc1nc(-c2ccc(C)cc2)oc1C`, for which the survival was 48% (inactive).

Turning to `Cc1nn(C(=O)c2cccc(F)c2)c(C)c1S(=O)(=O)N1CCCCCC1`, the survival is 84% (inactive).

In the case of `CCCc1nc2sc3c(N4CCCCC4)ncnc3c2c2c1CCCC2`, the survival was 13% (active).

Turning to `Cc1ccc(S(=O)(=O)NCCc2nnc3ccc(SCC(=O)Nc4c(C)cc(C)cc4C)nn23)cc1`, the survival was 86% (inactive).

On to `Cc1cc(=O)n(Cc2ccc(Cl)cc2)c2c1c(C)nn2-c1ccccc1`, for which the survival was 131% (inactive).

On to `CC1CCN(S(=O)(=O)c2ccc3c(c2)N(C)C(=O)CC(=O)N3C)CC1`, for which the survival was 74% (inactive).

Consider `Cc1ccc(C)c(N2CCN(S(=O)(=O)c3ccc(F)c(C(=O)Nc4ccc(Cl)cc4Cl)c3)CC2)c1`, for which the survival is 80% (inactive).

Consider `Cc1nc2c(C(=O)NCCc3ccccc3)c[nH]n2c(=O)c1Cc1ccc(F)cc1Cl`, for which the survival was -15% (active).

As to `COc1ccc(C2C(=O)N(C3CCCCC3)CC(=O)N2C2CCCCC2)cc1` (stereo not given), the survival is 76% (inactive).

For the compound `CC1=C(c2ccc(C(C)C)cc2)S(=O)(=O)N=C1N1CCC(C(=O)NCCc2ccco2)CC1`, the survival was 1% (active).

Consider `COc1ccc(-c2cc(C(=O)Nc3cccnc3Cl)no2)cc1OC`, for which the survival is 140% (inactive).

Consider `C=Cc1ccc(Cn2c(=O)n(-c3cccc(Cl)c3)c(=O)c3c4c(sc32)CN(C(C)=O)CC4)cc1`, for which the survival was 81% (inactive).

With `COc1cc(NS(=O)(=O)c2ccc3c(c2)CCN3S(C)(=O)=O)cc(OC)c1`, the survival was 73% (inactive).

As to `CCNC(=O)c1sc2ccccc2c1Cl`, the survival was 124% (inactive).

With `Cc1ccc2oc(=O)n(CCCOc3ccc(Cl)cc3)c2c1`, the survival is -9% (active).

`COc1ccc(C(C)C)cc1S(=O)(=O)N1CC(C)OC(C)C1` (stereo not given): the survival is 109% (inactive).

With `CCOC(=O)c1ccccc1NC(=O)CSc1nc2cn(CC)nc2c(=O)n1Cc1ccc(Cl)cc1`, the survival was 67% (inactive).

For the compound `COC(=O)CCc1sc(Nc2ccc(OC)cc2)nc1-c1ccc(OC)cc1`, the survival is 77% (inactive).

As for `O=C(CCS(=O)(=O)c1cc2c(cc1Cl)NC(=O)CO2)NCCc1ccc(Cl)cc1`, the survival was 116% (inactive).

On to `CCOC(=O)c1c(C)oc2nc(C)nc(N3CCN(c4ccc(OC)cc4)CC3)c12`, for which the survival is 68% (inactive).

With `COc1ccc(-c2cc(-c3ccccc3)c(C#N)c(SCC(O)CS(=O)(=O)Cc3ccc(Cl)cc3)n2)cc1` (stereo not given), the survival was 141% (inactive).

On to `Cc1ccc2cc(C#N)c(SCC(=O)NCc3ccco3)nc2c1`, for which the survival is 103% (inactive).

For the compound `CC(=O)Nc1c(C)nn(-c2ccccc2)c1N1CCC(C(=O)Nc2ccc(C)cc2Cl)CC1`, the survival was 71% (inactive).

For `Cc1ccc(-n2ncc3c(NCC(C)C)ncnc32)c(C)c1`, the survival is 10% (active).

For `Cc1cnc(=O)[nH]c1SCC(=O)Nc1nc2ccccc2s1`, the survival was 89% (inactive).

`COc1ccc(-c2nc(CSCC(=O)NCCc3ccc(C)cc3)c(C)o2)cc1OC`: the survival was 72% (inactive).

Consider `c1ccc(N2CCN(c3ncnc4c3nc3n4CCCCC3)CC2)cc1`, for which the survival was 72% (inactive).

Take `Cc1cccc(S(=O)(=O)c2cn(Cc3ccc(F)cc3)c3cc(N4CCCCC4)c(F)cc3c2=O)c1`: the survival was -4% (active).

In the case of `Cc1ccc2nc(CSc3nnc(NC(=O)CC(C)C)s3)cc(=O)n2c1`, the survival was 60% (inactive).

`Cc1ccc(CNC(=O)Cc2c(C)c3cc4c(C)coc4cc3oc2=O)cc1`: the survival is 92% (inactive).

For the compound `Cc1cc(C)cc(NC(=O)Cc2c(C(=O)O)c(C)cn2C)c1`, the survival was 47% (inactive).

With `O=C(CCS(=O)(=O)c1cccs1)Nc1ccc(C(=O)Nc2ccccc2F)cc1`, the survival was 135% (inactive).

On to `CCn1cc(S(=O)(=O)c2cc(C)cc(C)c2)c(=O)c2cc(F)c(N3CCCCC3)cc21`, for which the survival is 82% (inactive).

Regarding `Cc1ccc2nc(N(CCCN(C)C)C(=O)c3ccco3)sc2c1`, the survival was 72% (inactive).

As to `COc1cc(C2c3c(-c4ccccc4O)n[nH]c3C(=O)N2Cc2ccco2)ccc1OCC(C)C` (stereo not given), the survival was 43% (inactive).

As to `Cc1cc2ccccc2n1-c1ccc(C(=O)N2CCC(C(=O)NCc3ccc(F)cc3)CC2)s1`, the survival is 1% (active).

Turning to `COc1cccc(C(=O)Nc2ccc(-n3nncc3-c3ccc(Br)cc3)cc2)c1OC`, the survival is 143% (inactive).

Turning to `O=S(=O)(c1ccccc1)n1nc(-c2ccccc2)nc1NCc1ccc(Cl)cc1`, the survival is 73% (inactive).

Take `Cc1cc(C)cc(-n2c(SCC(=O)N3CCc4ccccc43)nc3c([nH]c4ccccc43)c2=O)c1`: the survival is 14% (active).

As to `O=C(CSc1n[nH]c(-c2ccccc2)n1)N1CCN(c2ccc(F)cc2)CC1`, the survival was 65% (inactive).

As for `CCOc1ccc(NC(=O)CSc2nc(-c3cccs3)cc(C(F)(F)F)c2C#N)cc1`, the survival was 66% (inactive).
